# Results: the supplement of paper PMC8728848
# This is one part of a sample in which the strongest signals are shown more often than they occur.
# B1: Pwp3 (Candida glabrata) (protein)
# chain: MGSSHHHHHHSSGLVPRGSHMASKNPVDFTTVCQFPDNFSKKPGFLATTARLGLWITGNSYKELLNYPGTFTLTTQQASTTTPNIQLRGTDLFTTIYGLTVYPLYLLVELQGYFVPTQSGMYTFSLTGSDDAAIIFIGNPSTFPCDAFKTWPQATANDITVTDSINPSRTLYMVKGVAYPLRIAYYNGLGNGVLNAAFTDPSGTKRTDWNGYIWQYDQCSTCTYK
# How the values were obtained:
# Assay in all cases: glycan array binding signal (z-score within array); higher = stronger binding
# Details in all cases: glycan notation: IUPAC condensed, linker removed
# [1] = biological target: Fuc(a1-2)Gal(b1-4)GlcNAc(b1-3)Gal(b1-4)GlcNAc(b1-2)Man(a1-3)[Fuc(a1-2)Gal(b1-4)GlcNAc(b1-3)Gal(b1-4)GlcNAc(b1-2)Man(a1-6)]Man(b1-4)GlcNAc(b1-4)GlcNAc
# Method in brief: (§1)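 Negative Z-scores can be read as non-binding. The Z-score is calculated within each array and then averaged across arrays of one protein sequence at different concentrations or buffers and across linkers. Arrays, 3228 in all, were curated from the Consortium for Functional Glycomics database and kept only where the protein sequence was available.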
# [2] = biological target: Fuc(a1-2)Gal3S(b1-4)GlcNAc
# Method in brief: as §1
# [3] = biological target: Fuc(a1-2)[Gal(a1-3)]Gal(b1-3)GlcNAc(b1-6)GalNAc
# Method in brief: as §1
# [4] = biological target: Fuc(a1-2)[GalNAc(a1-3)]Gal(b1-3)GlcNAc(b1-3)GalNAc
# Method in brief: as §1
# [5] = biological target: Fuc(a1-2)[GalNAc(a1-3)]Gal(b1-4)GlcNAc(b1-2)Man(a1-3)[Fuc(a1-2)[GalNAc(a1-3)]Gal(b1-4)GlcNAc(b1-2)Man(a1-6)]Man(b1-4)GlcNAc(b1-4)GlcNAc
# Method in brief: as §1
# [6] = biological target: Fuc(a1-2)[GalNAc(a1-3)]Gal(b1-4)GlcNAc(b1-3)GalNAc
# Method in brief: as §1
# [7] = biological target: Fuc(a1-3)[Gal(b1-4)]Glc6S
# Method in brief: as §1
# [8] = biological target: Fuc(a1-3)[Gal(b1-4)]GlcNAc(b1-2)Man
# Method in brief: as §1
# [9] = biological target: Fuc(a1-3)[Gal(b1-4)]GlcNAc(b1-6)GalNAc
# Method in brief: as §1
# [10] = biological target: Gal(a1-4)Gal(b1-4)GlcNAc(b1-2)Man(a1-3)[Gal(a1-4)Gal(b1-4)GlcNAc(b1-2)Man(a1-6)]Man(b1-4)GlcNAc(b1-4)GlcNAc
# Method in brief: as §1
# [11] = biological target: Gal(a1-4)Gal(b1-4)GlcNAc(b1-3)Gal(b1-4)Glc
# Method in brief: as §1
# Gal(b1-3)GalNAc = biological target: Gal(b1-3)GalNAc
# Method in brief: as §1
# [12] = biological target: Gal(b1-3)GalNAc(b1-4)Gal(b1-4)Glc
# Method in brief: as §1
# [13] = biological target: Gal(b1-3)GlcNAc(b1-3)Gal(b1-3)GlcNAc
# Method in brief: as §1
# [14] = biological target: Gal(b1-3)[Fuc(a1-4)]GlcNAc
# Method in brief: as §1
# [15] = biological target: Gal(b1-4)GlcNAc(b1-2)Man(a1-3)[Gal(b1-4)GlcNAc(b1-2)Man(a1-6)][GlcNAc(b1-4)]Man(b1-4)GlcNAc(b1-4)[Fuc(a1-6)]GlcNAc
# Method in brief: as §1
# [16] = biological target: Gal(b1-4)GlcNAc(b1-2)[Gal(b1-4)GlcNAc(b1-4)]Man(a1-3)[Gal(b1-4)GlcNAc(b1-2)Man(a1-6)]Man(b1-4)GlcNAc(b1-4)GlcNAc
# Method in brief: as §1
# [17] = biological target: Gal(b1-4)GlcNAc(b1-2)[Gal(b1-4)GlcNAc(b1-6)]Man(a1-6)[GlcNAc(b1-4)][Gal(b1-4)GlcNAc(b1-2)[Gal(b1-4)GlcNAc(b1-4)]Man(a1-3)]Man(b1-4)GlcNAc(b1-4)[Fuc(a1-6)]GlcNAc
# Method in brief: as §1
# [18] = biological target: Gal(b1-4)GlcNAc(b1-3)Gal(b1-4)GlcNAc(b1-3)Gal(b1-4)GlcNAc(b1-3)Gal(b1-4)GlcNAc(b1-3)Gal(b1-4)GlcNAc(b1-2)Man(a1-3)[Gal(b1-4)GlcNAc(b1-3)Gal(b1-4)GlcNAc(b1-3)Gal(b1-4)GlcNAc(b1-3)Gal(b1-4)GlcNAc(b1-3)Gal(b1-4)GlcNAc(b1-2)Man(a1-6)]Man(b1-4)GlcNAc(b1-4)GlcNAc
# Method in brief: as §1
# Gal(b1-6)Gal = biological target: Gal(b1-6)Gal
# Method in brief: as §1
# Gal3S(b1-3)GlcNAc = biological target: Gal3S(b1-3)GlcNAc
# Method in brief: as §1
# [19] = biological target: Gal3S(b1-4)[Fuc(a1-3)]GlcNAc6S
# Method in brief: as §1
# Gal6S(b1-4)Glc6S = biological target: Gal6S(b1-4)Glc6S
# Method in brief: as §1
# Gal6S(b1-4)GlcNAc = biological target: Gal6S(b1-4)GlcNAc
# Method in brief: as §1
# [20] = biological target: GlcNAc(b1-2)Man(a1-3)[GlcNAc(b1-4)][GlcNAc(b1-2)Man(a1-6)]Man(b1-4)GlcNAc(b1-4)[Fuc(a1-6)]GlcNAc
# Method in brief: as §1
# [21] = biological target: GlcNAc(b1-3)Gal(b1-4)GlcNAc(b1-3)Gal(b1-4)GlcNAc(b1-3)Gal(b1-4)GlcNAc(b1-2)[GlcNAc(b1-3)Gal(b1-4)GlcNAc(b1-3)Gal(b1-4)GlcNAc(b1-3)Gal(b1-4)GlcNAc(b1-6)]Man(a1-6)[GlcNAc(b1-3)Gal(b1-4)GlcNAc(b1-3)Gal(b1-4)GlcNAc(b1-3)Gal(b1-4)GlcNAc(b1-2)Man(a1-3)]Man(b1-4)GlcNAc(b1-4)[Fuc(a1-6)]GlcNAc
# Method in brief: as §1
# [22] = biological target: GlcNAc(b1-3)Gal(b1-4)GlcNAc(b1-3)Gal(b1-4)GlcNAc(b1-3)Gal(b1-4)GlcNAc(b1-3)Gal(b1-4)GlcNAc(b1-2)Man(a1-3)[GlcNAc(b1-3)Gal(b1-4)GlcNAc(b1-3)Gal(b1-4)GlcNAc(b1-3)Gal(b1-4)GlcNAc(b1-3)Gal(b1-4)GlcNAc(b1-2)Man(a1-6)]Man(b1-4)GlcNAc(b1-4)GlcNAc
# Method in brief: as §1
# [23] = biological target: GlcNAc(b1-3)Gal(b1-4)GlcNAc(b1-3)Gal(b1-4)GlcNAc(b1-3)Gal(b1-4)GlcNAc(b1-3)Gal(b1-4)GlcNAc(b1-2)[GlcNAc(b1-3)Gal(b1-4)GlcNAc(b1-3)Gal(b1-4)GlcNAc(b1-3)Gal(b1-4)GlcNAc(b1-3)Gal(b1-4)GlcNAc(b1-6)]Man(a1-6)[GlcNAc(b1-3)Gal(b1-4)GlcNAc(b1-3)Gal(b1-4)GlcNAc(b1-3)Gal(b1-4)GlcNAc(b1-3)Gal(b1-4)GlcNAc(b1-2)Man(a1-3)]Man(b1-4)GlcNAc(b1-4)[Fuc(a1-6)]GlcNAc
# Method in brief: as §1
# [24] = biological target: Man(a1-2)Man(a1-2)Man(a1-6)[Man(a1-3)]Man
# Method in brief: as §1
# [25] = biological target: Man(a1-2)Man(a1-6)[Man(a1-3)]Man(a1-6)[Man(a1-2)Man(a1-2)Man(a1-3)]Man(b1-4)GlcNAc(b1-4)GlcNAc
# Method in brief: as §1
# [26] = biological target: Man(a1-3)[Man(a1-6)]Man(a1-6)[Man(a1-3)]Man
# Method in brief: as §1
# Man(a1-6)Man = biological target: Man(a1-6)Man
# Method in brief: as §1
# [27] = biological target: Neu5Ac(a2-3)Gal(b1-4)GlcNAc(b1-3)Gal(b1-4)GlcNAc(b1-3)GalNAc
# Method in brief: as §1
# [28] = biological target: Neu5Ac(a2-3)Gal(b1-4)GlcNAc(b1-3)Gal(b1-4)GlcNAc(b1-6)[Gal(b1-3)]GalNAc
# Method in brief: as §1
# [29] = biological target: Neu5Ac(a2-3)Gal(b1-4)[Fuc(a1-3)]GlcNAc
# Method in brief: as §1
# [30] = biological target: Neu5Ac(a2-3)Gal6S(b1-4)[Fuc(a1-3)]GlcNAc
# Method in brief: as §1
# [31] = biological target: Neu5Ac(a2-6)Gal(b1-4)GlcNAc(b1-2)Man(a1-3)Man(b1-4)GlcNAc(b1-4)GlcNAc
# Method in brief: as §1
# [32] = biological target: Neu5Ac(a2-6)Gal(b1-4)GlcNAc(b1-3)Gal(b1-4)GlcNAc(b1-6)[Gal(b1-3)]GalNAc
# Method in brief: as §1
# [33] = biological target: Neu5Ac(a2-8)Neu5Ac(a2-3)[GalNAc(b1-4)]Gal(b1-4)Glc
# Method in brief: as §1
# [34] = biological target: Neu5Ac(a2-8)Neu5Ac(a2-8)Neu5Ac(a2-3)Gal(b1-4)Glc
# Method in brief: as §1
# [35] = biological target: Neu5Ac(b2-6)Gal(b1-4)GlcNAc
# Method in brief: as §1
# [36] = biological target: Neu5Gc(a2-8)Neu5Gc(a2-3)Gal(b1-4)GlcNAc
# Method in brief: as §1
binder,measurement,setting,value
B1,glycan array binding signal (z-score),[1],-0.363
same,glycan array binding signal (z-score),[2],-0.232
same,glycan array binding signal (z-score),[3],4.02
same,glycan array binding signal (z-score),[4],-0.434
same,glycan array binding signal (z-score),[5],3.9
same,glycan array binding signal (z-score),[6],3.75
same,glycan array binding signal (z-score),[7],5.3
same,glycan array binding signal (z-score),[8],-0.319
same,glycan array binding signal (z-score),[9],-0.516
same,glycan array binding signal (z-score),[10],-0.343
same,glycan array binding signal (z-score),[11],-0.304
same,glycan array binding signal (z-score),Gal(b1-3)GalNAc,-0.038
same,glycan array binding signal (z-score),[12],4.7
same,glycan array binding signal (z-score),[13],0.247
same,glycan array binding signal (z-score),[14],-0.246
same,glycan array binding signal (z-score),[15],-0.02
same,glycan array binding signal (z-score),[16],-1.19
same,glycan array binding signal (z-score),[17],-0.123
same,glycan array binding signal (z-score),[18],3.73
same,glycan array binding signal (z-score),Gal(b1-6)Gal,-0.446
same,glycan array binding signal (z-score),Gal3S(b1-3)GlcNAc,-0.36
same,glycan array binding signal (z-score),[19],-0.535
same,glycan array binding signal (z-score),Gal6S(b1-4)Glc6S,6.29
same,glycan array binding signal (z-score),Gal6S(b1-4)GlcNAc,0.319
same,glycan array binding signal (z-score),[20],-0.195
same,glycan array binding signal (z-score),[21],1.66
same,glycan array binding signal (z-score),[22],-0.439
same,glycan array binding signal (z-score),[23],4.05
same,glycan array binding signal (z-score),[24],-0.335
same,glycan array binding signal (z-score),[25],-0.066
same,glycan array binding signal (z-score),[26],4.4
same,glycan array binding signal (z-score),Man(a1-6)Man,-0.259
same,glycan array binding signal (z-score),[27],-0.424
same,glycan array binding signal (z-score),[28],2.29
same,glycan array binding signal (z-score),[29],0.139
same,glycan array binding signal (z-score),[30],-0.332
same,glycan array binding signal (z-score),[31],-0.617
same,glycan array binding signal (z-score),[32],0.018
same,glycan array binding signal (z-score),[33],4.12
same,glycan array binding signal (z-score),[34],-1.21
same,glycan array binding signal (z-score),[35],0.194
same,glycan array binding signal (z-score),[36],0.001
